Experimental data from PubChem BioAssay (NCI).
This is part of a sample that, as a whole, favours compounds with a hit. Of some 83,000 tested, about 20% had one in any assay.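 Note: values are percent growth. 100 is the growth of untreated cells, values between 100 and 0 indicate rising inhibition; between -100 and 0 indicates cell death.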 Activity calls are given as the source filed them. How the source made its calls: active means growth percent below 10; inactive means the rest.

What was measured:
Test in all cases: NCI-60 one-dose screen, 48 h (100 = growth as untreated, 0 = no growth, -100 = all killed)
Settings in all cases: 10 µM unless noted
NCI-H23 lung = test system: NCI-H23 lung
NCI-H226 lung = test system: NCI-H226 lung
NCI-H322M lung = test system: NCI-H322M lung
HOP-62 NSCLC = test system: HOP-62 NSCLC
NCI-H460 lung = test system: NCI-H460 lung
NCI-H522 lung = test system: NCI-H522 lung
A549/ATCC NSCLC = test system: A549/ATCC NSCLC
786-0 renal = test system: 786-0 renal
COLO 205 colon = test system: COLO 205 colon

Measured: growth

COc1ccc(/C=C/C(=O)c2cccc(NC(=O)CSc3nc4ccccc4c(=O)n3-c3ccccc3)c2)cc1OC
inactive: NCI-H23 lung 106% | NCI-H226 lung 93.2% | NCI-H322M lung 105% | HOP-62 NSCLC 111% | NCI-H460 lung 100% | NCI-H522 lung 96.9% | A549/ATCC NSCLC 91.5% | 786-0 renal 103% | COLO 205 colon 123%

CCN(CC)CCn1c2ccc(O)cc2c2sc3cc(OC)ccc3c(=O)c21
active: NCI-H460 lung 1.49%
inactive: NCI-H23 lung 28.5% | NCI-H226 lung 72.6% | NCI-H322M lung 26.2% | HOP-62 NSCLC 26.2% | NCI-H522 lung 30.1% | A549/ATCC NSCLC 13.2% | 786-0 renal 33.3% | COLO 205 colon 17.9%

NS(=O)(=O)c1ccc(Nc2nc(SCC(=O)c3ccc(Cl)cc3)nc3c2CCCC3)cc1
inactive: NCI-H23 lung 53.9% | NCI-H226 lung 56.6% | NCI-H322M lung 87% | HOP-62 NSCLC 70% | NCI-H460 lung 21% | NCI-H522 lung 67.7% | A549/ATCC NSCLC 38.9% | 786-0 renal 84.7% | COLO 205 colon 46%

CC(C)(C)c1ccc(C(=O)Nc2nc3ccc(O)cc3s2)cc1
active: 786-0 renal 2.03% | COLO 205 colon 8.14%
inactive: NCI-H23 lung 54.8% | NCI-H226 lung 53.5% | NCI-H322M lung 54.8% | HOP-62 NSCLC 82.9% | NCI-H460 lung 19.1% | NCI-H522 lung 52.6% | A549/ATCC NSCLC 38.4%

Cc1ccc(S(=O)(=O)NCCNc2nc(Nc3ccc(N4CCN(C)CC4)cc3)nc3ccsc23)cc1
inactive: NCI-H23 lung 100% | NCI-H226 lung 104% | NCI-H322M lung 110% | HOP-62 NSCLC 112% | NCI-H460 lung 96.4% | NCI-H522 lung 109% | A549/ATCC NSCLC 93.8% | 786-0 renal 91.3% | COLO 205 colon 113%

Cc1ccc(C2=Nn3c(nnc3-c3ccccc3)SC2)cc1
active: NCI-H522 lung -2.45% | COLO 205 colon 3.27%
inactive: NCI-H23 lung 36.6% | NCI-H226 lung 61.2% | NCI-H322M lung 60.8% | HOP-62 NSCLC 27.5% | NCI-H460 lung 11.1% | A549/ATCC NSCLC 44.6% | 786-0 renal 46.8%

CNC(=O)c1cc(Oc2ccc3nc(NC(=O)c4cc(N5CCOCC5)cc(C(F)(F)F)c4)sc3c2)ccn1
inactive: NCI-H23 lung 88.2% | NCI-H226 lung 85.4% | NCI-H322M lung 89.4% | HOP-62 NSCLC 89.3% | NCI-H460 lung 67.5% | NCI-H522 lung 81.6% | A549/ATCC NSCLC 68.5% | 786-0 renal 80.3% | COLO 205 colon 94%

CNCc1cccc2c1OCCCCCCC(C)(O)CC(C)(C)S(=O)(=O)c1ccc(cc1)-c1cnc(N)c(n1)C(=O)N2 (stereo unspecified)
active: NCI-H23 lung 9.01% | NCI-H460 lung -56.3% | NCI-H522 lung -66.8% | 786-0 renal -11.9% | COLO 205 colon -48.2%
inactive: NCI-H226 lung 43.5% | NCI-H322M lung 46.2% | HOP-62 NSCLC 59.2% | A549/ATCC NSCLC 11.4%

O=C1/C(=C/C=C/c2ccco2)SC(=S)N1c1ccccc1
inactive: NCI-H23 lung 70.7% | NCI-H226 lung 67.8% | NCI-H322M lung 87.2% | HOP-62 NSCLC 104% | NCI-H460 lung 91.2% | NCI-H522 lung 58% | A549/ATCC NSCLC 52.9% | 786-0 renal 71.1% | COLO 205 colon 83.2%

Cc1[nH]c(C(=O)Nc2ccccc2OCc2cccc(C(=O)N3CCC[C@@H](N)C3)c2)c(Cl)c1Cl
active: NCI-H23 lung -80.6% | NCI-H226 lung -67.4% | NCI-H322M lung -94.3% | HOP-62 NSCLC -60.4% | NCI-H460 lung -73.7% | NCI-H522 lung -66.5% | A549/ATCC NSCLC -77% | 786-0 renal -72.6% | COLO 205 colon -64%

CCCn1cnc2c(c1=N)C(c1ccc(OC)cc1)c1sc3c(CC)cccc3c1O2 (stereo unspecified)
inactive: NCI-H23 lung 18.9% | NCI-H226 lung 57% | NCI-H322M lung 37.6% | HOP-62 NSCLC 38.8% | NCI-H460 lung 10.1% | A549/ATCC NSCLC 40.6% | 786-0 renal 32.3% | COLO 205 colon 13.9%
active: NCI-H522 lung -14.3%

Cc1ccc(N2C(=O)/C(=C/C=C/c3ccco3)SC2=S)cc1
inactive: NCI-H23 lung 98.9% | NCI-H226 lung 102% | NCI-H322M lung 96.4% | HOP-62 NSCLC 95.9% | NCI-H460 lung 88.9% | NCI-H522 lung 81.8% | A549/ATCC NSCLC 86.3% | 786-0 renal 104% | COLO 205 colon 94.3%

Cc1ccc(CSc2nc(-c3ccc(Cl)cc3)c(C#N)c(N3CCOCC3)n2)cc1
inactive: NCI-H23 lung 95% | NCI-H226 lung 94.4% | NCI-H322M lung 103% | HOP-62 NSCLC 110% | NCI-H460 lung 96.2% | NCI-H522 lung 78.4% | A549/ATCC NSCLC 91.8% | 786-0 renal 87.5% | COLO 205 colon 125%

CC[C@@H](CO)Nc1ccc2ncc(C#Cc3cncc(C(=O)Nc4ccc(CN5CCN(C)CC5)c(C(F)(F)F)c4)c3)n2n1
active: NCI-H23 lung -71.5% | NCI-H226 lung -39.4% | NCI-H322M lung -30.1% | HOP-62 NSCLC -71.7% | NCI-H460 lung -88.8% | NCI-H522 lung -76.1% | A549/ATCC NSCLC -35.3% | 786-0 renal -96.8% | COLO 205 colon -87.2%

COc1ccc(C(=O)CSc2nc3c(c(Nc4ccc(S(N)(=O)=O)cc4)n2)CCCC3)cc1
inactive: NCI-H23 lung 88.1% | NCI-H226 lung 98% | NCI-H322M lung 107% | HOP-62 NSCLC 115% | NCI-H460 lung 91.2% | NCI-H522 lung 91.4% | A549/ATCC NSCLC 92.7% | 786-0 renal 101% | COLO 205 colon 108%

Cc1ccc(S(=O)(=O)N(CC[C@@H]2C[C@H]2c2cc3ccccc3o2)S(=O)(=O)c2ccc(C)cc2)cc1
inactive: NCI-H23 lung 90.8% | NCI-H226 lung 79% | NCI-H322M lung 95.4% | HOP-62 NSCLC 115% | NCI-H460 lung 104% | NCI-H522 lung 85.3% | A549/ATCC NSCLC 94.9% | 786-0 renal 99.7% | COLO 205 colon 115%

NS(=O)(=O)c1ccc(Nc2cc(-c3ccccc3)nc(SCC(=O)c3ccccc3)n2)cc1
inactive: NCI-H23 lung 92.5% | NCI-H226 lung 92.8% | NCI-H322M lung 90.4% | HOP-62 NSCLC 106% | NCI-H460 lung 103% | NCI-H522 lung 98.6% | A549/ATCC NSCLC 98.8% | 786-0 renal 96.9% | COLO 205 colon 116%

COc1ccc(-c2nc3cccc(O)c3c(=O)n2Cc2ccccc2)cc1COc1ccc(NC(C)=O)cc1
inactive: NCI-H23 lung 62.5% [3 µM] | NCI-H226 lung 56.2% [3 µM] | NCI-H322M lung 67.6% [3 µM] | HOP-62 NSCLC 43.6% [3 µM] | NCI-H522 lung 52.5% [3 µM] | A549/ATCC NSCLC 44.9% [3 µM] | 786-0 renal 54.7% [3 µM] | COLO 205 colon 49.8% [3 µM]
active: NCI-H460 lung 4.9% [3 µM]

O=C(Nc1ccc(Br)cc1)Nc1nc2ccc([N+](=O)[O-])cc2s1
inactive: 786-0 renal 11.2%
active: NCI-H23 lung -21.9% | NCI-H226 lung -3.17% | NCI-H322M lung 8.37% | HOP-62 NSCLC 0.86% | NCI-H460 lung -3.34% | NCI-H522 lung 3.86% | A549/ATCC NSCLC 5.83% | COLO 205 colon -37%

CCNC(=O)N1CCc2cc(OC)c(OCCc3ccc(OC)c(N)c3)cc2C1c1ccc(C)cc1C (stereo unspecified)
inactive: NCI-H23 lung 20% | NCI-H226 lung 42.9% | NCI-H322M lung 40.7% | HOP-62 NSCLC 26.9% | 786-0 renal 13.3% | COLO 205 colon 13.3%
active: NCI-H460 lung 2.6% | NCI-H522 lung -30.2% | A549/ATCC NSCLC 9.14%

N#C/C(=C\c1ccc(-c2ccc(Cl)cc2Cl)o1)c1ccc(F)cc1
inactive: NCI-H23 lung 87.7% | NCI-H322M lung 93.4% | HOP-62 NSCLC 82.2% | NCI-H460 lung 90.7% | NCI-H522 lung 88.1% | A549/ATCC NSCLC 100% | 786-0 renal 94% | COLO 205 colon 100%
active: NCI-H226 lung 5.86%

Cc1nn(-c2ccccc2)c2ncnc(N/N=C/c3ccccc3O)c12
active: NCI-H460 lung 6.19%
inactive: NCI-H23 lung 14.3% | NCI-H226 lung 14.8% | NCI-H322M lung 14.1% | HOP-62 NSCLC 10.2% | NCI-H522 lung 23.1% | A549/ATCC NSCLC 11.7% | 786-0 renal 11% | COLO 205 colon 10.5%

CCO/C=N/C1=C(C#N)C(c2ccc(Cl)cc2)c2sc3c(C)cccc3c2O1 (stereo unspecified)
active: NCI-H460 lung 4.89% | NCI-H522 lung 8.93% | COLO 205 colon 4.67%
inactive: NCI-H23 lung 25.2% | NCI-H226 lung 51.1% | NCI-H322M lung 43.6% | HOP-62 NSCLC 41.4% | A549/ATCC NSCLC 26.9% | 786-0 renal 29.1%

C#C[C@]1(O)CC[C@H]2[C@@H]3CC=C4c5sc(-c6ccc7c(c6)OCO7)nc5CC[C@]4(C)[C@H]3CC[C@@]21C
active: NCI-H23 lung 6.36% | NCI-H460 lung -26.2% | NCI-H522 lung 2.16% | A549/ATCC NSCLC 6.31% | 786-0 renal -28.9%
inactive: NCI-H226 lung 32.3% | NCI-H322M lung 37.1% | HOP-62 NSCLC 11.2% | COLO 205 colon 51.9%

Cc1ccc(C2=NN(C)C(=O)C3(CCCC3)C2)cc1
inactive: NCI-H23 lung 106% | NCI-H226 lung 105% | NCI-H322M lung 103% | HOP-62 NSCLC 114% | NCI-H460 lung 112% | NCI-H522 lung 103% | A549/ATCC NSCLC 99.5% | 786-0 renal 103% | COLO 205 colon 115%

O=C1CCCC2=C1C(c1c[nH]c3ccc(Br)cc13)Cc1cc(Br)ccc1N2 (stereo unspecified)
inactive: NCI-H23 lung 45.8% | NCI-H226 lung 68.8% | NCI-H322M lung 54.2% | HOP-62 NSCLC 41.2% | NCI-H460 lung 17.3% | NCI-H522 lung 12.8% | A549/ATCC NSCLC 43.7% | 786-0 renal 41.2% | COLO 205 colon 42.5%

CCNC(=O)N1CCc2cc(OC)c(OCCc3ccc(OC)cc3)cc2C1c1ccc([N+](=O)[O-])cc1C (stereo unspecified)
inactive: NCI-H23 lung 21.2% | NCI-H226 lung 38% | NCI-H322M lung 45.4% | HOP-62 NSCLC 25.9% | A549/ATCC NSCLC 11.7% | 786-0 renal 18.2% | COLO 205 colon 25.8%
active: NCI-H460 lung 2.37% | NCI-H522 lung -8.41%

CNC(=O)c1cc(Oc2ccc3nc(NC(=O)c4cccc(OC(F)(F)F)c4)sc3c2)ccn1
inactive: NCI-H23 lung 82.8% | NCI-H226 lung 26.5% | NCI-H322M lung 92.6% | HOP-62 NSCLC 78.5% | NCI-H460 lung 75.1% | NCI-H522 lung 60.3% | A549/ATCC NSCLC 77.5% | 786-0 renal 50.4% | COLO 205 colon 106%

COc1ccc(C2CC(c3cccc(Nc4nc(Cl)nc5cc(OC)c(OC)cc45)c3)=Nc3c(N)nc(N)nc3N2)cc1 (stereo unspecified)
inactive: NCI-H23 lung 81.6% | NCI-H226 lung 84.8% | NCI-H322M lung 91.5% | HOP-62 NSCLC 53.4% | NCI-H460 lung 61.9% | NCI-H522 lung 78.6% | A549/ATCC NSCLC 82.3% | 786-0 renal 71.4% | COLO 205 colon 96.4%
